Tested on: Vero E6 infected with SARS-CoV-2
Test: inhibition of SARS-CoV-2 cytopathic effect; higher = more antiviral protection, active = above 15
Conditions: 48 h

Measured: inhibition of SARS-CoV-2 cytopathic effect

O=C(c1ccc(Cl)o1)N1CC2CNCC2C1 (stereo not given)
inactive: 1 nM -0.08% | 8.33 nM 1.51% | 100 nM 2.2% | 833.33 nM 1.83% | 10000 nM 0.93%

C[C@H](NC(=O)Cc1cc(F)cc(F)c1)C(=O)N[C@@H]1C(=O)N(C)c2ccccc2-c2ccccc21
inactive: 1 nM -2.68% | 8.33 nM -3.21% | 100 nM -6.27% | 833.33 nM -7.86% | 10000 nM -8.97%

CCCn1c(=O)[nH]c2nc(-c3ccc(S(=O)(=O)O)cc3)[nH]c2c1=O
inactive: 1 nM 0.98% | 8.33 nM -0.31% | 100 nM -0.83% | 833.33 nM 0.97% | 10000 nM 0.55%
